In all, about 330,000 compounds went through this assay and about 300 (0.091%) were called active. Not shown: some 4% with an inconclusive outcome. What follows is part of a selection rich in actives, with near analogues and random picks from the rest. A number with no mark means an inactive call. The call rests on the fitted dose curve; in most records, active means well fitted inhibition curve with a large enough effect; inconclusive means small, poorly fitted or top-dose-only effect, or effect the other way, or another doubt; inactive means no such curve, though single readings can be large or run the other way.
Potency means the concentration at half of the fitted maximal effect.

The experiment deals with Lysosomal acid glucosylceramidase (Homo sapiens) (UniProt P04062). Put plainly: qHTS Assay for Inhibitors and Activators of N370S glucocerebrosidase as a Potential Chaperone Treatment of Gaucher Disease.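 On activity change, negative = inhibition: 0% = full enzyme activity and -100% = no enzyme basal.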 To be noted: N370S GC spleen homogenate, 4MU-glucoside fluorescence; series mostly up to 59.4 µM; activity change, negative = inhibition: at the top concentration.
`CCc1nnc(NC(=O)C2CCN(C(=O)c3ccccc3C)CC2)s1`: the “activity change, negative = inhibition” value was -0.449%.
With `CCOCCOC(=O)C(C)Oc1ccc(Oc2ncc(C(F)(F)F)cc2Cl)cc1` (stereo not given), the “activity change, negative = inhibition” value is -1.23%.
Regarding `Cc1cc(C)cc(C#CC2C=CC(Oc3ccc(C4CCCC4)cc3)C(CO)O2)c1` (stereo not given), the “activity change, negative = inhibition” value is 7.35% [at 12.8 µM].
As to `C[C@@H]1O[C@@H](O[C@@H]2[C@@H](O)[C@H](OCCc3ccc(O)c(O)c3)O[C@H](CO[C@@H]3O[C@H](CO)[C@@H](O)[C@H](O)[C@H]3O)[C@H]2OC(=O)/C=C/c2ccc(O)c(O)c2)[C@H](O)[C@H](O)[C@H]1O`, the “activity change, negative = inhibition” value was -12.8%.
Regarding `COc1cccc(CC(=O)N2CCc3nc(COc4ccccc4)c4c(c3C2)CO[C@@H](C)C4)c1`, the activity change, negative = inhibition was 3.29% [at 12.8 µM].
Take `Cc1cc2nc3c(=O)[nH]c(=O)nc-3n(C[C@H](O)[C@H](O)[C@H](O)CO)c2cc1C`: the “activity change, negative = inhibition” value was 2.13%.
The same measure, in the same setting: the value for `CC1(C)OC2CC3C4CCC5=CC(=O)CCC5(C)C4(F)C(O)CC3(C)[C@]2(C(=O)CCl)O1` (stereo not given in full) was -5.68%.
Regarding `C#CCOCCOCCOCCNc1nc(N2CCN(C(=O)CCCCCCCCCCNC(=O)[C@H](CCCCN)n3cc(C)nn3)CC2)nc(N2CCN(C(=O)CCCCCCCCCCNC(=O)[C@H](CO)n3cc(CCCSC)nn3)CC2)n1`, the Potency was 15.8 µM (active).
On to `CN1CCN(S(=O)(=O)c2ccc(N3CCN(c4ccccc4O)CC3)c([N+](=O)[O-])c2)CC1`, for which the “activity change, negative = inhibition” value is -19%.
Still for that read-out and setting: the value for `Cc1ccc(-n2nc(C)c(C(=O)O)c2-n2cccc2)cc1` was “inactive”.
Take `Cc1cccc(N2CCN(S(=O)(=O)c3ccc4[nH]c(=O)c(=O)[nH]c4c3)CC2C)c1` (stereo not given): the Potency is 12.6 µM (active).
Consider `O=C(CSc1nnc(COc2ccc(Cl)cc2)n1Cc1ccco1)N1CCNC1=O`, for which the “activity change, negative = inhibition” value is 1.42%.
For `CCC1=Nc2cc(C(=O)NCCCN3CCOCC3)ccc2Sc2ccc(Br)cc21`, the “activity change, negative = inhibition” value was -29.8%.
For `COc1ccc(C2CC(O)(c3ccccc3)Oc3cc(C)cc(C)c32)cc1` (stereo not given), the “activity change, negative = inhibition” value was 3.66%.
On to `CC1CCN(C(=O)COC(=O)CCC(=O)c2cccs2)CC1`, for which the “activity change, negative = inhibition” value is -8.17%.
As for `CC(=O)N1CCOc2ccc(S(=O)(=O)N3CCN(c4cccc(C(F)(F)F)c4)CC3)cc21`, the “activity change, negative = inhibition” value was -3.52%.
As to `O=C(CCNC(=O)c1ccc([N+](=O)[O-])cc1)NC1CCCCC1`, the “activity change, negative = inhibition” value is -0.406%.
Turning to `Cc1nnc(NC(=O)c2ccc3nccnc3c2)s1`, the “activity change, negative = inhibition” value is -1.49%.
With `CCCC[C@@H]1C[C@H]1C(NC(=O)c1ccco1)c1ccc(C(=O)OC)cc1` (stereo not given in full), the “activity change, negative = inhibition” value was -2.07%.
`Cc1nc(-c2ccc(F)cc2)c(CC(=O)N(C)CC(=O)Nc2c(C)cccc2C)s1`: the “activity change, negative = inhibition” value is -17.5%.
For the molecule `CCc1cccc(NC(=O)COC(=O)c2cc(=O)c3ccccc3o2)c1`, the “activity change, negative = inhibition” value is 0.464%.
Consider `CC(C)(Oc1ccc(Cl)cc1)C(=O)OCC(=O)NCCc1ccc(S(N)(=O)=O)cc1`, for which the “activity change, negative = inhibition” value was -2.49%.
In the case of `COC(=O)[C@H]1C[C@@H]1[C@H](NC(=O)Oc1ccc(F)cc1)c1ccccc1`, the “activity change, negative = inhibition” value is 2.79%.
With `COc1ccc(N(CC(=O)NC2CCCCC2)S(=O)(=O)c2c(C)[nH]c(=O)[nH]c2=O)cc1`, the Potency was 3.98 µM (active).
For `OC[C@H]1O[C@@H](n2cnc3c(NC4CCCC4)ncnc32)[C@H](O)[C@H]1O`, the “activity change, negative = inhibition” value was 1.48%.

The record behind these values is PubChem BioAssay AID2101 (National Center for Advancing Translational Sciences (NCATS), 2009).
